PubChem BioAssay (EPA / NIEHS)
Records with an inconclusive call do not appear. The source made the active and inactive calls. The calls were made as follows, unless noted: active = hit-call score of the fitted dose curve at least 0.9, where 1 is the maximum; inactive = score below 0.9.

Key:
[1] = target: Hepatocyte nuclear factor 4-alpha (Homo sapiens) (UniProt P41235); assay: ATG_HNF4a_TRANS: Attagene TRANS-FACTORIAL HepG2 Assay for human Hepatocyte Nuclear Factor 4 alpha (HNF4a) (AID 2282982; active = hit-call score of the fitted dose curve at least 0.9, where 1 is the maximum); details: HepG2 HNF4a transactivation reporter, mRNA readout
Outline: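 Cells used were human HepG2, transiently carrying GAL4-UAS reporter units read out against exogenous NR-GAL4 chimeras. Reporter transcript levels after 24 h dosing were quantified by fluorescent RT-PCR and capillary electrophoresis.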

[2] = ATG_M_06_TRANS: Attagene TRANS-FACTORIAL HepG2 Assay for M06 Transcription Factor (Internal Marker) (AID 2282983; active = hit-call score of the fitted dose curve at least 0.9, where 1 is the maximum); details: HepG2 Attagene TRANS M06 internal marker reporter
Outline: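 Measured by capillary electrophoresis of fluorescently labelled RT-PCR products, this endpoint reflects reporter mRNA in HepG2 cells harbouring exogenous NR-GAL4 reporter constructs after 24 h exposure, with DMSO as baseline.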

[3] = ATG_M_32_TRANS: Attagene TRANS-FACTORIAL HepG2 Assay for M32 Transcription Factor (Internal Marker) (AID 2282984; active = hit-call score of the fitted dose curve at least 0.9, where 1 is the maximum;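 also: transcript level of a background control reporter unit measured by RT-PCR and capillary electrophoresis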); details: HepG2 Attagene TRANS M32 internal marker reporter
Outline: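 Human hepatoma HepG2, transient MRTU transfection, 24 h treatment. RNA → RT-PCR → fluorescent primer extension → HpaI digest (2 h, 37 C) → CE. Positive-direction fit vs DMSO.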

[4] = target: Nuclear receptor subfamily 4 group A member 2 (Homo sapiens) (UniProt P43354); assay: ATG_NURR1_TRANS: Attagene TRANS-FACTORIAL HepG2 Assay for human Nuclear Receptor Related Protein 1 (NURR1) (AID 2282985; active = hit-call score of the fitted dose curve at least 0.9, where 1 is the maximum); details: HepG2 Attagene TRANS reporter, mRNA readout
Outline: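 After 24 h chemical dosing, total RNA from transiently transfected HepG2 cells was reverse-transcribed and reporter cDNA PCR-amplified, FAM-labelled and analysed by capillary electrophoresis. Activity fitted in positive direction, DMSO as negative control.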

[5] = target: Nuclear respiratory factor 1 (Homo sapiens) (UniProt Q16656); assay: ATG_NRF1_CIS: Attagene CIS-FACTORIAL HepG2 Assay for human Nuclear Respiratory Factor 1 (NRF1) Orphan Gene (AID 2282987); details: HepG2 NRF1 cis-element reporter, Attagene multiplex; actives raise or lower the signal
Outline: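 Human hepatoma HepG2 cells carrying transfected promoter-regulated reporter units were incubated with test chemicals for 24 h. Reporter transcripts were measured by RT-PCR plus capillary electrophoresis, and endpoints derived by bidirectional fitting with DMSO as baseline.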

[6] = ATG_NFI_CIS: Attagene CIS-FACTORIAL HepG2 Assay for human Nuclear Factor I (NFI) (AID 2282989); details: HepG2 cis-regulatory reporter, NFI response element transcription; actives raise or lower the signal
Outline: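 After transient transfection of HepG2 with cis-promoter reporter constructs and 24 h dosing, RNA is reverse-transcribed, amplified, 6-FAM end-labelled and HpaI-digested before capillary analysis. Bidirectional curve fitting against DMSO.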

[7] = target: Myc proto-oncogene protein (Homo sapiens) (UniProt P01106); assay: ATG_Myc_CIS: Attagene CIS-FACTORIAL HepG2 Assay for human Myelocytomatosis (Myc) Proto-Oncogene Transcription Factor (AID 2282990); details: HepG2, Attagene cis-reporter transcription factor activity; actives raise or lower the signal
Outline: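 DMSO-normalised, bidirectionally fitted reporter mRNA signal. HepG2 cells transfected with cis reporter constructs, treated 24 h; transcripts detected by RT-PCR, 6-FAM primer extension and CE.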

[8] = ATG_NF_kB_CIS: Attagene CIS-FACTORIAL HepG2 Assay for human Nuclear Factor Kappa B (NF-kB) (AID 2282991); details: HepG2 Attagene cis-factorial NF-kB reporter mRNA; actives raise or lower the signal
Outline: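 Multiplexed cis-reporter assay in transiently transfected HepG2. 24 h treatment; RNA isolated, RT-PCR, labelled fragments resolved by CE. DMSO baseline.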

[9] = ATG_NRF2_ARE_CIS: Attagene CIS-FACTORIAL HepG2 Assay for human Nuclear Factor Erythroid 2 Related Factor 2 (NFR2) response to Antioxidant Response Elements (ARE) (AID 2282992); details: HepG2 Attagene ARE/NRF2 reporter, transcription factor activity; actives raise or lower the signal
Outline: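 Transient MRTU transfection of HepG2; 24 h compound exposure; TriZol RNA, RT with oligo(dT), PCR, 6-FAM primer extension, HpaI cut, CE. Bidirectional fit vs DMSO.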

[10] = ATG_Oct_MLP_CIS: Attagene CIS-FACTORIAL HepG2 Assay for human Octamer-Binding Transcription Factor (Oct) (AID 2282993); details: HepG2 Attagene cis-factorial Oct reporter, mRNA; actives raise or lower the signal
Outline: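 Cells of the HepG2 line express promoter-controlled reporter sequences whose mRNA levels, after 24 h treatment, are measured by RT-PCR and capillary electrophoresis. Increases and decreases are scored relative to DMSO.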

[11] = target: Cellular tumor antigen p53 (Homo sapiens) (UniProt P04637); assay: ATG_p53_CIS: Attagene CIS-FACTORIAL HepG2 Assay for human p53 Transcription Factor (AID 2282994); details: HepG2 p53 cis-element reporter, Attagene mRNA; actives raise or lower the signal
Outline: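 HepG2, transient MRTU transfection (cis promoter elements, endogenous TFs); 24 h dosing; RNA isolation, RT-PCR, 6-FAM primer extension, HpaI digest, CE fluorescence; bidirectional fit vs DMSO.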

[12] = BSK_3C_TissueFactor: BioMAP Diversity Plus: 3C Assay for Tissue Factor Biomarker Activity (AID 2282997); details: BioMAP 3C HUVEC, tissue factor biomarker readout; actives raise or lower the signal
Outline: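 Values derive from bidirectional curve fitting against DMSO of Tissue Factor ELISA signals, taken 24 h after dosing primary human umbilical vein endothelial cells.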

[13] = BSK_3C_uPAR: BioMAP Diversity Plus: 3C Assay for Urokinase-type plasminogen activator receptor (uPAR) Biomarker Activity (AID 2282998); details: BioMAP 3C HUVEC, uPAR biomarker ELISA; actives raise or lower the signal
Outline: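 Endothelial primary cells of human umbilical vein origin received test chemical; 24 h later uPAR was assayed by ELISA. Fitting was bidirectional, DMSO as negative control.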

[14] = BSK_3C_VCAM1: BioMAP Diversity Plus: 3C Assay for Vascular cell adhesion molecule 1 (VCAM1) Biomarker Activity (AID 2282999); details: BioMAP 3C HUVEC, VCAM1 ELISA, cytokine-stimulated; actives raise or lower the signal
Outline: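 Human umbilical vein endothelial cells were dosed with compound for 24 h, after which cell-surface VCAM-1 was quantified by ELISA. Bidirectional curve fitting used DMSO as negative control and activity baseline.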

[15] = BSK_4H_Eotaxin3: BioMAP Diversity Plus: 4H Assay for Eotaxin 3 Biomarker Activity (AID 2283000); details: primary human endothelial cells (HUVEC); actives raise or lower the signal
Outline: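 Endothelial primary cells (human umbilical vein) exposed to compound for 24 h. ELISA detection of Eotaxin-3.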

[16] = target: Oxysterols receptor LXR-alpha (Homo sapiens) (UniProt Q13133); assay: ATG_LXRa_TRANS: Attagene TRANS-FACTORIAL HepG2 Assay for human Liver X Receptor alpha (LXRa) (AID 2282980; active = hit-call score of the fitted dose curve at least 0.9, where 1 is the maximum); details: HepG2 Attagene TRANS reporter, LXRa transactivation
Outline: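 Transient HepG2 transfectants, 24 h dosing, RT-PCR/CE mRNA reporter quantitation; gain-of-signal vs DMSO.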

[17] = target: Oxysterols receptor LXR-beta (Homo sapiens) (UniProt P55055); assay: ATG_LXRb_TRANS: Attagene TRANS-FACTORIAL HepG2 Assay for human Liver X Receptor beta (LXRb) (AID 2282981; active = hit-call score of the fitted dose curve at least 0.9, where 1 is the maximum); details: HepG2 Attagene TRANS GAL4-LXRb reporter, mRNA
Outline: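 In this TRANS format, exogenous chimeric NR-Gal4 protein activity, not endogenous factors, drives reporter expression in transfected human HepG2 cells. Exposure lasted 24 h; reporter mRNA was read by fluorescent capillary electrophoresis.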

[18] = target: Glucocorticoid receptor (Homo sapiens) (UniProt P04150); assay: ATG_GR_TRANS: Attagene TRANS-FACTORIAL HepG2 Assay for human Glucocorticoid Receptor (GR) (AID 2282978; active = hit-call score of the fitted dose curve at least 0.9, where 1 is the maximum;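 also: activators score as hits since higher reporter transcript over DMSO is fitted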); details: HepG2 Attagene TRANS GR reporter, mRNA transcription
Outline: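 Multiplexed TRANS reporter system, HepG2; 24 h exposure; RNA → oligo(dT) RT → reporter-specific PCR → 6-FAM primer extension → HpaI cut → CE fluorescence. Gain-of-signal vs DMSO.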

Measured: AC50

Cellular tumor antigen p53 (Homo sapiens), sequence (P04637 whole entry, looked up): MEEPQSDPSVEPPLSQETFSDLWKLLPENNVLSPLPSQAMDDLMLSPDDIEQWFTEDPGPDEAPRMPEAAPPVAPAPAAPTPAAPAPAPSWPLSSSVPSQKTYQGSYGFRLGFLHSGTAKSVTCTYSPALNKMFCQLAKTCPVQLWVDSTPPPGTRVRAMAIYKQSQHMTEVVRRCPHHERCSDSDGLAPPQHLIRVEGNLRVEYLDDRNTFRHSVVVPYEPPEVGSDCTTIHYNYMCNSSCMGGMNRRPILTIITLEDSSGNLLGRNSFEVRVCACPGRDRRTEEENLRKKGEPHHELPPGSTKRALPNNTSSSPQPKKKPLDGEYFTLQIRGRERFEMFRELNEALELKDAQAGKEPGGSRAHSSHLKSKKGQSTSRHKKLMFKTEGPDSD
Nuclear respiratory factor 1 (Homo sapiens), sequence (Q16656 whole entry, looked up): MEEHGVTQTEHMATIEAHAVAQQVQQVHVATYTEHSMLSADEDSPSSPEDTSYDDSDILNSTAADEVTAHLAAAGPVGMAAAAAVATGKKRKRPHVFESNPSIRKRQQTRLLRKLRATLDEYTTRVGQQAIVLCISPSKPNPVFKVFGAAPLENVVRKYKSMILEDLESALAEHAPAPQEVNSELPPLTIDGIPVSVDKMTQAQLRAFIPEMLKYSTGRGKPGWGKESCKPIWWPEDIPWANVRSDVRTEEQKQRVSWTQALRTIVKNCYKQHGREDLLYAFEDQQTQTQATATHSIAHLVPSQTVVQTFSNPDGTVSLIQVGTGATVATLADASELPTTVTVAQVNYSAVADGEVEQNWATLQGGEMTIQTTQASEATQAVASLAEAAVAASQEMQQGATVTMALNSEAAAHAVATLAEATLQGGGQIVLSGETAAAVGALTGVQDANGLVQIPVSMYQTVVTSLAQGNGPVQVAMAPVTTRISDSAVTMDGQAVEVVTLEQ
Myc proto-oncogene protein (Homo sapiens), sequence (P01106 whole entry, looked up): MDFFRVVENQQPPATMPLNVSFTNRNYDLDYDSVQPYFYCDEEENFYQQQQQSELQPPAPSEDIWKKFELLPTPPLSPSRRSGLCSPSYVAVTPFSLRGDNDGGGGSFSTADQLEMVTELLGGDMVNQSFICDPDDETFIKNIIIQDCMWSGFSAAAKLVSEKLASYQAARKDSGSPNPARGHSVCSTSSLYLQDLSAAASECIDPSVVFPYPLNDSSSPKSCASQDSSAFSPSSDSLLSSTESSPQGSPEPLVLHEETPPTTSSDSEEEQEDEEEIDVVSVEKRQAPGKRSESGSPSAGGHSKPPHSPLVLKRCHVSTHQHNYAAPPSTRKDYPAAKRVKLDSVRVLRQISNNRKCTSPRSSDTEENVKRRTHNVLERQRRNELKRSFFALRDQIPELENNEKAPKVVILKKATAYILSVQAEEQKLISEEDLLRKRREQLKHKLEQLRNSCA
Nuclear receptor subfamily 4 group A member 2 (Homo sapiens), sequence (P43354 whole entry, looked up): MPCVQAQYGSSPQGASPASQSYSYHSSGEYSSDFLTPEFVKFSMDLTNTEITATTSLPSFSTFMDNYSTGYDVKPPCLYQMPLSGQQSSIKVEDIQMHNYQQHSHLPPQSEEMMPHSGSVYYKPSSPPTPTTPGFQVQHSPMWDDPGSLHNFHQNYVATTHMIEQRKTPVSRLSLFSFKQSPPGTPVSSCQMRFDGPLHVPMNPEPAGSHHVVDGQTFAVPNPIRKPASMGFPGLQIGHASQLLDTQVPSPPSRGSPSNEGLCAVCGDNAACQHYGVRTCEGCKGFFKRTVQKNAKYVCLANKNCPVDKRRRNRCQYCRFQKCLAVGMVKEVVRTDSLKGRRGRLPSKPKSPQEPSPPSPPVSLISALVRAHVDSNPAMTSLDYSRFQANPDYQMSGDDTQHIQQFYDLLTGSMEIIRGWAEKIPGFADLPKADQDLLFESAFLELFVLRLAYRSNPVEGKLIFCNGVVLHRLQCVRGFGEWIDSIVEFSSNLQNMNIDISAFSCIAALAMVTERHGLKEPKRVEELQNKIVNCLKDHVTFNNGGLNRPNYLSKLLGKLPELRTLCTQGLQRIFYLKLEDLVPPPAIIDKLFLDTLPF
Oxysterols receptor LXR-alpha (Homo sapiens), sequence (Q13133 whole entry, looked up): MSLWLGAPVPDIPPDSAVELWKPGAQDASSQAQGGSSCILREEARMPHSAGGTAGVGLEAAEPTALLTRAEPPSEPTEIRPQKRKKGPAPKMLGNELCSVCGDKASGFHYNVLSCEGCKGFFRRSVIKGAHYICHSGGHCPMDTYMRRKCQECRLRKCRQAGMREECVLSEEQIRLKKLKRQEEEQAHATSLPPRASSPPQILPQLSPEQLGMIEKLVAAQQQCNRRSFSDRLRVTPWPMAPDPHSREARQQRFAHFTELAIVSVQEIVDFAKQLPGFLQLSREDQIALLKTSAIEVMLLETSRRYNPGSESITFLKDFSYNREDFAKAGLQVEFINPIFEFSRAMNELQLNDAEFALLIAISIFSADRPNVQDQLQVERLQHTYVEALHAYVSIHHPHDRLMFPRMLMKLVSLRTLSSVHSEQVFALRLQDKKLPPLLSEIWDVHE
Hepatocyte nuclear factor 4-alpha (Homo sapiens), sequence (P41235 whole entry, looked up, the tested form may be a part): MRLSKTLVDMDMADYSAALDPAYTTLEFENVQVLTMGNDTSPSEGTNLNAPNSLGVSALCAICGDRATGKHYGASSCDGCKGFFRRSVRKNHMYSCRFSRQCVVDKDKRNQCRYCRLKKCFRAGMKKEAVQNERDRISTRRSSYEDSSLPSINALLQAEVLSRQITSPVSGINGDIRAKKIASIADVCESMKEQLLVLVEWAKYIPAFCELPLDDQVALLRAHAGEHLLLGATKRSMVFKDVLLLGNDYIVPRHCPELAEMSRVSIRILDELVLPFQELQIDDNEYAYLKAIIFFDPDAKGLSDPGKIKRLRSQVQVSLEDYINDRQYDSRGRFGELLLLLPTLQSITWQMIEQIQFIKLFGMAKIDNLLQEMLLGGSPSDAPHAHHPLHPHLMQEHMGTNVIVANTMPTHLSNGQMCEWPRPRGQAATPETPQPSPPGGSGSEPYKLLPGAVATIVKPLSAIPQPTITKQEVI
Glucocorticoid receptor (Homo sapiens), sequence (P04150 whole entry, looked up): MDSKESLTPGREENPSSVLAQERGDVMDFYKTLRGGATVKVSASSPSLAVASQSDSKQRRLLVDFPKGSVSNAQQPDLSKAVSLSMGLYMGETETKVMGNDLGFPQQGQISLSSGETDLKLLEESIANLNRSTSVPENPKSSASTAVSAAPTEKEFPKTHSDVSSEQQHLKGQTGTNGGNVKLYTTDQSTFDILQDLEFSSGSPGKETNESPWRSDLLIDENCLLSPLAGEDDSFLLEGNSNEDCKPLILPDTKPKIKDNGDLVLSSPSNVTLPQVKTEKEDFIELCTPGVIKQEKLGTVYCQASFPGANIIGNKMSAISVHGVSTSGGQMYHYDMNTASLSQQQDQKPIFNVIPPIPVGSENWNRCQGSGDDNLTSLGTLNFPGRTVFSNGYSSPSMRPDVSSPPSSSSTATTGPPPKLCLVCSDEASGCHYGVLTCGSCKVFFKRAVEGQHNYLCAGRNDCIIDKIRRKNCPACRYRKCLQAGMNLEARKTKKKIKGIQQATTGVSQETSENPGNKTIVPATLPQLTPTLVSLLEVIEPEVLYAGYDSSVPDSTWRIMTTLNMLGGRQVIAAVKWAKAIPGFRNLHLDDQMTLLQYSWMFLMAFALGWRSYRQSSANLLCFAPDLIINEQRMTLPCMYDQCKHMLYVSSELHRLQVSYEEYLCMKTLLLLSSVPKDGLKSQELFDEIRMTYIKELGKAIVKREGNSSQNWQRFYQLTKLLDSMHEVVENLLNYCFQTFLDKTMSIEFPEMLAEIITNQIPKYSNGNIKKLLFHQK
Oxysterols receptor LXR-beta (Homo sapiens), sequence (P55055 whole entry, looked up, the tested form may be a part): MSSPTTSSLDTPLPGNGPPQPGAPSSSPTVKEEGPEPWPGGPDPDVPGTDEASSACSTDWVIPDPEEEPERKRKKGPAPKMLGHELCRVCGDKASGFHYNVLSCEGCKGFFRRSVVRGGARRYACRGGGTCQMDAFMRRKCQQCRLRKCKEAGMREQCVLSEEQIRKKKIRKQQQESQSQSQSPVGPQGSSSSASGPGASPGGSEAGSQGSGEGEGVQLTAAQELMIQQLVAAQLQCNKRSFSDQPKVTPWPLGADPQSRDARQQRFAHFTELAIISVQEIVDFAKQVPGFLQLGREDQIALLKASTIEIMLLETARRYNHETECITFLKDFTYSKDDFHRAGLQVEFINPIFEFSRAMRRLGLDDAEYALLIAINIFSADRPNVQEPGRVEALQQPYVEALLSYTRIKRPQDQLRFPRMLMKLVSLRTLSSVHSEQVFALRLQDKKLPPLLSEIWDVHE

O=C1c2ccccc2C(=O)N1CCc1noc(-c2ccc(CN3CCCCCC3)s2)n1
active: [9] 23.1 µM
not listed: [16] | [17] | [18]
inactive: all other assays above

Cc1ncc(CO)c(CO)c1O
not listed: [1] | [3] | [6] | [8] | [18]
inactive: all other assays above

CC(=O)N1CCN(c2ccc(OC[C@H]3CO[C@](Cn4ccnc4)(c4ccc(Cl)cc4Cl)O3)cc2)CC1
active: [4] 43.7 µM | [9] 24 µM | [10] 9.69 µM | [12] 31.1 µM | [13] 29.8 µM | [15] 33.7 µM
not listed: [1] | [2] | [16] | [17]
inactive: all other assays above
